Several values for one entry are separate records, joined by “and”; a condition that tells them apart may be missing. Identical values can stand only once. Results filed as inconclusive are left out. Some structures have more than one record in an assay (separate samples or runs), and their calls can disagree. Activity calls are given as the source filed them. Unless noted, calls come from the whole dose curve; as a rule, active = well fitted curve in the direction sought with a large enough effect in the repeat runs; inconclusive = weak or mixed curves; inactive = no such curve, though single readings can be large; an effect the other way counts as inactive or inconclusive.

Assay [1] can be described thus: qHTS assay to test for compound auto fluorescence at 535 nm (green) in HEK293 cells (AID 720680).
Assay [2] can be described thus: qHTS assay to test for compound auto fluorescence at 460 nm (blue) in HEK293 cell free culture (AID 720681). The method in brief: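 Test compounds were pinned into cell-free culture medium (DMEM with 10% FBS) and fluorescence was read directly at Ex/Em 405/460 nm. Signals were expressed as fluorescence equivalents of triamterene, with DMSO vehicle as control.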
(In qHTS, concentration-response curves come from the screen itself.)

Assay [3] is described as follows: qHTS assay to test for compound auto fluorescence at 535 nm (green) in HEK293 cell free culture (AID 720682). The method in brief: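 No cells present: wells hold DMEM supplemented with 10% FBS, into which compound or vehicle is pinned. Green emission is then recorded (485 nm excitation, 535 nm emission) and scaled to fluorescein.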
A short description of assay [4]: qHTS assay to test for compound auto fluorescence at 590 nm (red) in HEK293 cell free culture (AID 720683). An outline of the steps: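 Tox21 10K library compounds were pinned into cell-free DMEM with 10% FBS and fluorescence was read at excitation 540 nm. Activity is expressed as Rose Bengal sodium equivalency.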
Assay [5] in a line: qHTS assay to test for compound auto fluorescence at 590 nm (red) in HepG2 cell free culture (AID 720684). The method in brief: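 Red fluorescence (540 nm excitation, 590 nm emission) was measured after compound transfer into cell-free MEM supplemented with 10% FBS. Values are equivalencies against Rose Bengal sodium.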
Assay [6] can be described thus: qHTS assay to test for compound auto fluorescence at 460 nm (blue) in HepG2 cell free culture (AID 720685). An outline of the steps:
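Compound (23 nL) or DMSO pinned into cell-free MEM with 10% FBS; blue fluorescence read at 405/460 nm excitation/emission, expressed as auto-fluorescence equivalency to triamterene.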

A short description of assay [7]: qHTS assay to test for compound auto fluorescence at 535 nm (green) in HepG2 cell free culture (AID 720686).
Assay [8] in a line: qHTS assay to test for compound auto fluorescence at 460 nm (blue) in HepG2 cells (AID 720687). The method in brief:
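Cells (2,000/well in MEM with 10% FBS) attached overnight at 37 C, then were exposed to compound or DMSO for 1 hr at 37 C, 5% CO2. Fluorescence read at Ex/Em 405/460 nm, expressed as triamterene-equivalent signal.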

The nature of assay [9]: qHTS assay to identify small molecule antagonists of the glucocorticoid receptor (GR) signaling pathway - cell viability counter screen (AID 720693). Note: nearly all actives have a fitted effect of over 55% in size.
Assay [10] is described as follows: qHTS assay for identifying genotoxic compounds that show differential cytotoxicity against isogenic chicken DT40 cell lines with known DNA damage response pathways - wild type cell line (AID 743012). Note: nearly all actives have a fitted effect of over 60% in size. Note: potency is the fitted concentration of half-maximal effect. The method in brief:
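Using parental DT40 (300 cells/well), compounds delivered in DMSO incubate 40 h at 37 C/5% CO2. CellTiter-Glo reagent then stands 30 min at room temperature, and luminescence gives cell viability.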

Assay [11] is described as follows: qHTS assay for identifying genotoxic compounds that show differential cytotoxicity against isogenic chicken DT40 cell lines with known DNA damage response pathways - Rev3 mutant cell line (AID 743014). Note: nearly all actives have a fitted effect of over 55% in size. Note: potency is the fitted concentration of half-maximal effect.
A short description of assay [12]: qHTS assay for identifying genotoxic compounds that show differential cytotoxicity against isogenic chicken DT40 cell lines with known DNA damage response pathways - Rad54/Ku70 mutant cell line (AID 743015). Note: nearly all actives have a fitted effect of over 60% in size. Note: potency is the fitted concentration of half-maximal effect.
The nature of assay [13]: qHTS assay to identify small molecule antagonists of the androgen receptor (AR) signaling pathway - cell viability counter screen (AID 743033; note: nearly all actives have a fitted effect of over 45% in size).
The target in assay [14] is Androgen receptor (Homo sapiens) (UniProt P10275). Kind of assay: qHTS assay to identify small molecule antagonists of the androgen receptor (AR) signaling pathway (AID 743035; active = well fitted inhibition curve with a large enough effect in the signal ratio in the repeat runs, not every such curve was filed as active; the % refers to the signal ratio). The method in brief:
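Using qHTS, AR-UAS-bla GripTite HEK293 cells received compound, then R1881, and were cultured 16 h at 37C/5% CO2 before a 2 h room-temperature LiveBLAzer B/G FRET substrate step and fluorescence measurement.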

The target is the same in assay [15]. The experiment in a line: qHTS assay to identify small molecule agonists of the androgen receptor (AR) signaling pathway (AID 743036; active = well fitted activation curve with a large enough effect in the signal ratio in the repeat runs, with a control signal flat, not every such curve was filed as active; the % refers to the signal ratio). The method in brief:
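Quantitative HTS of the Tox21 10K library in HEK293 cells bearing a stably integrated UAS-controlled beta-lactamase reporter. Compound exposure lasted 16 h at 37C. Reporter activity was detected by FRET substrate fluorescence after 2 h at room temperature.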

Assay [16] is described as follows: qHTS assay to identify small molecule antagonists of the androgen receptor (AR) signaling pathway using the MDA cell line - cell viability counter screen (AID 743041; note: nearly all actives have a fitted effect of over 45% in size). The method in brief: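 MDA-kb2 AR-luc human breast carcinoma cells (MMTV-luciferase, AR/GR responsive) were treated with compounds plus R1881 agonist for 16 h at 37 °C. Viability was read as CellTiter-Fluor fluorescence in the same wells as the reporter assay.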

Assay [17] concerns the target Androgen receptor (Homo sapiens) (UniProt P10275). Kind of assay: qHTS assay to identify small molecule antagonists of the androgen receptor (AR) signaling pathway using the MDA cell line (AID 743042; note: nearly all actives have a fitted effect of over 55% in size). An outline of the steps: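 MDA-kb2 cells (human breast carcinoma, stably carrying an MMTV-luciferase reporter responsive to AR and GR) were plated at 3,000 cells/well and preincubated 5 hr at 37C, then given compound plus R1881 agonist for 16 h. ONE-Glo luminescence was read.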

The nature of assay [18]: qHTS assay to identify small molecule antagonists of the thyroid receptor (TR) signaling pathway - cell viability counter screen (AID 743064). Note: nearly all actives have a fitted effect of over 50% in size. The method in brief: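 Rat GH3 pituitary tumor cells stably expressing two TR response elements driving luciferase were plated, rested 4 h, then dosed with library compounds and T3 (1 nM final). After 23.5 h at 37 °C, CellTiter-Fluor was added for 30 min and fluorescence recorded.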

The target of assay [19] is Glucocorticoid receptor (Homo sapiens) (UniProt P04150). Kind of assay: qHTS assay to identify small molecule agonists of the glucocorticoid receptor (GR) signaling pathway (AID 720691; active = well fitted activation curve with a large enough effect in the signal ratio in the repeat runs, not every such curve was filed as active; the % refers to the signal ratio). An outline of the steps:
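Reporter read-out: fluorescence intensity following 2 h room-temperature LiveBLAzer B/G FRET substrate loading. Prior step: GR-bla HeLa cells held 4 h, then treated 18 h at 37 C.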

For assay [20] the target is unchanged. The experiment in a line: qHTS assay to identify small molecule antagonists of the glucocorticoid receptor (GR) signaling pathway (AID 720692; active = well fitted inhibition curve with a large enough effect in the signal ratio in the repeat runs, not every such curve was filed as active; the % refers to the signal ratio). An outline of the steps: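 Dexamethasone (5 nM final) stimulated a stably integrated GRE-beta-lactamase reporter in HeLa cells during 18 h co-incubation with compounds; signal was quantified as fluorescence intensity of B/G FRET substrate after 2 h.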

Chain of Androgen receptor (Homo sapiens) (P10275 whole entry, looked up): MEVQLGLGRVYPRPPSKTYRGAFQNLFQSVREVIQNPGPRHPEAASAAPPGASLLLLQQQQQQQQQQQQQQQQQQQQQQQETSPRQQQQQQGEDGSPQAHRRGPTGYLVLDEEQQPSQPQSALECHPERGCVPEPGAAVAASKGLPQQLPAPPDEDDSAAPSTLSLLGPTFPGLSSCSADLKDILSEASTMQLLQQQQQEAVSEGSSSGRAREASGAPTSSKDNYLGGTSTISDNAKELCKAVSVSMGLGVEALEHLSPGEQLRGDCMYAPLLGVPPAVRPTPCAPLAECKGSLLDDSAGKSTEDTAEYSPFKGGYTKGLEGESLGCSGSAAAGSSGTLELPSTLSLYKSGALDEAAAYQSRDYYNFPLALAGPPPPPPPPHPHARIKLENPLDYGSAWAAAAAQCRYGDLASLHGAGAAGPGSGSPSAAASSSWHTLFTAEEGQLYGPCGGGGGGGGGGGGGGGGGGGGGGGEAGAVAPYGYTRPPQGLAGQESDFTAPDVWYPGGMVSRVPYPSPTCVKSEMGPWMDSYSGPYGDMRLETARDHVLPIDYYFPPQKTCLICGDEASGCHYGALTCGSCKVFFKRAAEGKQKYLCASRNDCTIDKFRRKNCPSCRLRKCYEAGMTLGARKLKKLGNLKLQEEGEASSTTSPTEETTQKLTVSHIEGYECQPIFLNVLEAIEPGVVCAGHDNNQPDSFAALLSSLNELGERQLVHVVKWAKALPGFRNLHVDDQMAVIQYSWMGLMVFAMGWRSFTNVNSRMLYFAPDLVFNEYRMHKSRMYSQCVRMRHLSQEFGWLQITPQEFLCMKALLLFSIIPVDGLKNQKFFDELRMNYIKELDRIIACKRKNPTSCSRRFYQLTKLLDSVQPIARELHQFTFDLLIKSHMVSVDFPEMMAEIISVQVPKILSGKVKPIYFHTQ
Chain of Glucocorticoid receptor (Homo sapiens) (P04150 whole entry, looked up): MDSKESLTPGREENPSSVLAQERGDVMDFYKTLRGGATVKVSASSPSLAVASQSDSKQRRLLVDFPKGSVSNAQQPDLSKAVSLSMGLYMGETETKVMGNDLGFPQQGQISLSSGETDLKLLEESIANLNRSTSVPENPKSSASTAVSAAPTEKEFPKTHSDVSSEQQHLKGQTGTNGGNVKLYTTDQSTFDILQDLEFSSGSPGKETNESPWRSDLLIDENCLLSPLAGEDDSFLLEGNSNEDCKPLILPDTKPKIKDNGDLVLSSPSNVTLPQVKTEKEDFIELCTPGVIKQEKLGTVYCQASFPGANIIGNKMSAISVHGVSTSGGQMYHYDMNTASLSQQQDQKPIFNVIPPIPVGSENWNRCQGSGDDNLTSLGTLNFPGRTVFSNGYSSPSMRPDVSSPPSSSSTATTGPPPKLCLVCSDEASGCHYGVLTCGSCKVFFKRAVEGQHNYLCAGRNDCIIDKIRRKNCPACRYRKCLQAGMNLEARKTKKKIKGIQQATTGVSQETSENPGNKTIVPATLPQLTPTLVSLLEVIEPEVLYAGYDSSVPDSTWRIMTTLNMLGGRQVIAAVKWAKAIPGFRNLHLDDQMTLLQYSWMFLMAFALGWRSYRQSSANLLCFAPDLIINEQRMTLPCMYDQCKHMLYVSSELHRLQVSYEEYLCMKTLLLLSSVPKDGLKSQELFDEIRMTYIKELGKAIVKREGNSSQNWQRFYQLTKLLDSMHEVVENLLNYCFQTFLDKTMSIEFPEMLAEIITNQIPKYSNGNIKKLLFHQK

Regarding `CCc1cccc2c3c([nH]c12)C(CC)(CC(=O)O)OCC3` (stereo unspecified), the Potency result in assay [1], in assay [2], in assay [3], in [4], in assay [5] and in assay [6] was “inactive” throughout. The Potency entry in assay [7], in assay [8], in [9], in [10], in [11] and in assay [12] was “inactive” in each case. Besides, the Potency entry in assay [13], in assay [14], in assay [16], in assay [17] and in assay [18] was “inactive” throughout. Also, in [15], the compound was called inactive.
With `COc1ccc(-c2coc3cc(O)cc(O)c3c2=O)cc1`, the Potency entry in assay [1], in assay [2], in assay [3], in assay [4], in assay [5] and in assay [6] was “inactive” throughout. The Potency entry in assay [7], in assay [8], in [19], in assay [16] and in assay [18] was “inactive” each time. Besides, the Potency was 54.5 µM (active) in [10], 27.3 µM (active) in assay [11] and 27.3 µM (active) in assay [12].
`Nc1ccc(N)c(Cl)c1`: the Potency result in assay [1], in [2], in [3], in assay [4], in assay [5] and in [6] was “inactive” each time. In addition, the Potency entry in [7], in assay [8], in assay [19], in assay [20], in assay [9] and in assay [18] was “inactive” in each case. Besides, the Potency in [10] was 68.5 µM (active) and inactive; in [11], 61 µM (active) and inactive.
`COc1cc([C@H]2Oc3cc([C@H]4Oc5cc(O)cc(O)c5C(=O)[C@@H]4O)ccc3O[C@@H]2CO)ccc1O`: the Potency result in assay [1], in assay [2], in assay [3], in [4], in assay [5] and in [6] was “inactive” in each case. For the same compound, the Potency result in assay [7], in assay [8], in [19], in assay [20], in [9] and in assay [10] was “inactive” each time. The Potency result in assay [11] and in assay [18] was “inactive” each time. In assay [12], the Potency was 29.8 µM (active) and 48.4 µM (active).
As for `CC(C)(Oc1ccc(Cl)cc1)C(=O)O`, the Potency entry in assay [1], in assay [2], in assay [3], in assay [4], in assay [5] and in assay [6] was “inactive” in each case. Further, the Potency entry in assay [7], in assay [8], in assay [19], in [20], in assay [10] and in assay [11] was “inactive” in each case. The Potency entry in assay [13] and in [16] was “inactive” each time.
`COC(=O)CC(=O)OC`: the Potency entry in assay [1], in [2], in assay [3], in [4], in assay [5] and in assay [6] was “inactive” each time. The Potency entry in assay [7], in [8], in [19], in assay [20], in [10] and in [11] was “inactive” in each case. For the same compound, the Potency entry in [13], in assay [16] and in assay [18] was “inactive” each time.
On to `C=CC(=O)OCCCC`, for which the Potency result in assay [1], in [2], in assay [3], in assay [4], in assay [5] and in assay [6] was “inactive” throughout. Further, the Potency result in assay [7], in assay [8], in [19], in [20], in [9] and in assay [10] was “inactive” throughout. Besides, the Potency entry in [11], in assay [12], in assay [16] and in assay [18] was “inactive” throughout.
On to `NCCN`, for which the Potency entry in [1], in assay [2], in assay [3], in assay [5], in assay [6] and in assay [7] was “inactive” in each case. In addition, the Potency entry in assay [8], in [13], in assay [16] and in assay [18] was “inactive” in each case.

The values above are taken from PubChem BioAssay (Tox21).
